Inconclusive results are not listed. Some of the results follow. Entries that show only a call come without a potency. Activity calls are given as the source filed them. Unless noted, calls come from the whole dose curve; as a rule, active = well fitted curve in the direction sought with a large enough effect; inconclusive = small, poorly fitted or top-dose-only effect, or another doubt; inactive = no such curve, though single readings can be large; an effect the other way counts as inactive or inconclusive.
Legend:
[1] = target: Luciferin 4-monooxygenase (Photinus pyralis) (UniProt P08659); test: Biochemical firefly luciferase enzyme assay for NPC (AID 624030); note: nearly all actives have a fitted effect of over 70% in size; note: potency is the fitted concentration of half-maximal effect
In short: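 Purified P. pyralis luciferase at 10 nM in 50 mM Tris Acetate (final), luminescence read within 5 minutes of enzyme addition to compounds. Activity normalised to PTC124 versus DMSO; concentration-response curves classed by r2, magnitude and activity.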

[2] = S16 Schwann cell viability assay (CellTiter-Glo assay) (AID 624031);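 note: cellular ATP luminescence as a viability measure; series mostly up to about 58 µM; nearly all actives have a fitted effect of over 70% in size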
In short: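 This viability control uses native rat S16 Schwann cells grown in DMEM plus 10% FBS. After a 24 h compound treatment at 37 °C, CellTiter-Glo luminescence reports ATP content, scaled against DMSO-treated and cell-free wells.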

[3] = S16 Schwann cell PMP22 intronic element firefly luciferase assay (AID 624032); note: series mostly up to about 58 µM; nearly all actives have a fitted effect of over 30% in size
In short: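 Rat S16 Schwann cells stably carrying firefly luciferase driven by a PMP22 intronic element, in 10% FBS, treated 24 h at 37 C. ONE-Glo luminescence normalized to PTC124 control and DMSO (0%); curves classed by r2, magnitude and activity.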

[4] = S16 Schwann cell PMP22 intronic element beta-lactamase assay (AID 624044; calls by dose curve; note: nearly all actives have a fitted effect of over 15% in size)
In short: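 Rat S16 Schwann cells with beta-Lac driven by a PMP22 intronic element, compound-treated 24 h at 37 °C. LiveBLAzer FRET B/G read: 460 nm normalized to potassium clavulanate vs DMSO; 535 nm FRET as viability; concentration-effect curves classified.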

[5] = target: Voltage-gated inwardly rectifying potassium channel KCNH2 (Homo sapiens) (UniProt Q12809); test: qHTS Assay for Small Molecule Inhibitors of the Human hERG Channel Activity (AID 588834);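 note: top concentration of the series differs between compounds; lower thallium flux fluorescence means stronger hERG block; nearly all actives have a fitted effect of over 50% in size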
In short: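 Kinetic FDSS fluorescence; U2OS + hERG BacMam (~100 virus particles/cell); FluxOR Tl+ flux; ~10 min cpd; AC50 (Hill).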

[6] = target: DNA polymerase kappa (Homo sapiens) (UniProt Q9UBT6); test: qHTS for Inhibitors of Polymerase Kappa: Confirmatory Assay for Cherry-picked Compounds (AID 720501); settings: purified Pol-kappa, fluorescent strand-displacement substrate; note: potency is the fitted concentration of half-maximal effect
In short: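 10 nM human Pol-kappa was preincubated with compound 15 min at room temperature, then 50 nM (final) primer/template substrate with TAMRA-labeled reporter strand and BHQ-2-labeled template added. Fluorescence (Ex 525, Em 598 nm) read at 0 and 10 min.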

Chain of Voltage-gated inwardly rectifying potassium channel KCNH2 (Homo sapiens) (Q12809 whole entry, looked up): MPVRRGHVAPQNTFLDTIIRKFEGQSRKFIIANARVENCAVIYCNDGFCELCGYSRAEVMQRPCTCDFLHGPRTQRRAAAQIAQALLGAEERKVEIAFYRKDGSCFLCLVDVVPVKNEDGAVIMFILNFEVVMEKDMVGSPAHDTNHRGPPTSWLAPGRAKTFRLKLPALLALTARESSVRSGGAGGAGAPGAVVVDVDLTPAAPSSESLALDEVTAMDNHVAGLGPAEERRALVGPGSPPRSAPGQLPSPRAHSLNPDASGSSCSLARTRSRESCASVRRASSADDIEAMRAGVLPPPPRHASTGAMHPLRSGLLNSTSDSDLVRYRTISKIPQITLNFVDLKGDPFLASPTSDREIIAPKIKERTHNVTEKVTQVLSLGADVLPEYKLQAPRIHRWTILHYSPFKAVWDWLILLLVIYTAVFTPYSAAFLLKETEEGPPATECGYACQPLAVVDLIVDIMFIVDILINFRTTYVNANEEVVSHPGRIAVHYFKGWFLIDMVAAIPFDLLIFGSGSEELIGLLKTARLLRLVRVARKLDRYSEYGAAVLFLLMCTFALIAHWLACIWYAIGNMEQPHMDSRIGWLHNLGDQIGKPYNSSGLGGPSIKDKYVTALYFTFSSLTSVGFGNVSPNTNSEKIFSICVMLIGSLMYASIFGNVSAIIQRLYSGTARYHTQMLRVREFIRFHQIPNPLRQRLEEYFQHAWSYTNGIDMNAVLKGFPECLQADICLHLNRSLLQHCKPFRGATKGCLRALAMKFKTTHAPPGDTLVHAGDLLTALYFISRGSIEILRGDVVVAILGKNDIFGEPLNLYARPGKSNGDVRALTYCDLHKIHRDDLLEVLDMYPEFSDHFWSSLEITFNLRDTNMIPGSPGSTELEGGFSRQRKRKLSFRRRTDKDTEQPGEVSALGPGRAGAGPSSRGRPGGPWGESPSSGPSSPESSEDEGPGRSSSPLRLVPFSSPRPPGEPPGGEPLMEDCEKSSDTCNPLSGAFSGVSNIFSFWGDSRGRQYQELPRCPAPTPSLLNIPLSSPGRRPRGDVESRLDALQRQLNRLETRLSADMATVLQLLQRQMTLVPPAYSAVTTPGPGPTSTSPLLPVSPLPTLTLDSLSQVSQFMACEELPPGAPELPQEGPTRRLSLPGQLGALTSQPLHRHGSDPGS
Chain of Luciferin 4-monooxygenase (Photinus pyralis) (P08659 whole entry, looked up): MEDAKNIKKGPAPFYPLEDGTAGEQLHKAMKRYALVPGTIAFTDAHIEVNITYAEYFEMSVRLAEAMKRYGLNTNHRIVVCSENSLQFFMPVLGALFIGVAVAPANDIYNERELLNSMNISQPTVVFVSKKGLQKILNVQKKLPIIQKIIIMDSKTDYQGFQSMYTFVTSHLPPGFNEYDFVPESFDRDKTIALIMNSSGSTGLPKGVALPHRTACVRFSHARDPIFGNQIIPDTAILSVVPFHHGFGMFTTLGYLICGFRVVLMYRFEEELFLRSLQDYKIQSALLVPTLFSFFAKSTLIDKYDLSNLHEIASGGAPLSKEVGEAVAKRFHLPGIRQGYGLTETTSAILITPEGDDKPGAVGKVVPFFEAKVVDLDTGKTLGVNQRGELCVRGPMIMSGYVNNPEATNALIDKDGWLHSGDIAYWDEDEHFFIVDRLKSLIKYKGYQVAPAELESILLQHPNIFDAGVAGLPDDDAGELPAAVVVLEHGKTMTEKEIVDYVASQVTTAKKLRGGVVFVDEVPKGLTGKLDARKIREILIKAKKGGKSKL
Chain of DNA polymerase kappa (Homo sapiens) (Q9UBT6 whole entry, looked up): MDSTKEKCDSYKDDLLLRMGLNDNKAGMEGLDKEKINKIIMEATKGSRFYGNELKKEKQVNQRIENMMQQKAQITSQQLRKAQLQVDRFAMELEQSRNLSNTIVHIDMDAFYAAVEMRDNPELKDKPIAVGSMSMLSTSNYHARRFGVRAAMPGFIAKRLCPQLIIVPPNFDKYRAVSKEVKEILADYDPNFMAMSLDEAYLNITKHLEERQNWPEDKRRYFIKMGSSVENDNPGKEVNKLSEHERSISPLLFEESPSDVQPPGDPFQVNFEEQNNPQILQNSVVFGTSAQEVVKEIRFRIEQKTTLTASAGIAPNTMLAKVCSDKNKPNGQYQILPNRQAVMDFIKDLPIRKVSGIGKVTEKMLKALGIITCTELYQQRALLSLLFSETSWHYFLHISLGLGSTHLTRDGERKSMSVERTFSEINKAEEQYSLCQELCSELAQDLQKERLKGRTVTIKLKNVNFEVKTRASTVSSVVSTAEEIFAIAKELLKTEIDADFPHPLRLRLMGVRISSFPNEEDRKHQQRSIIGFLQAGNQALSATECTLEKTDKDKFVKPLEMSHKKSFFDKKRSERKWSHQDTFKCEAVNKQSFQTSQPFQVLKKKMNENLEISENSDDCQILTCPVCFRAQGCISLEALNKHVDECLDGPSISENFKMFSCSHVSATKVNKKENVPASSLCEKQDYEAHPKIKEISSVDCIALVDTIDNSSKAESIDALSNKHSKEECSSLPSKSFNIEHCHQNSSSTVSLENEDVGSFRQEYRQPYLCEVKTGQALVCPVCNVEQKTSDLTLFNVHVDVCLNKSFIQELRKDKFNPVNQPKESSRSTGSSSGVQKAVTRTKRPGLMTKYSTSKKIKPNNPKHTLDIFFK

Structure (SMILES)	Potency [1]	outcome [2]	Potency [3]	outcome [4]	Potency [5]	Potency [6]
CCCCCCCCCCC(CO)CCCCCCCC (stereo unspecified)	inactive	inactive	inactive			
CCN(CC)CC1CCCCN1CC(=O)N1c2ccccc2C(=O)Nc2cccnc21 (stereo unspecified)	inactive	inactive	inactive	inactive		
O=C1c2ccccc2S(=O)(=O)N1CCCCN1CCN(c2ncccn2)CC1	inactive	inactive				
C[C@@H](N)C(=O)O	inactive		inactive	inactive	inactive	
CCCCCCCCCCCCCCCCN	inactive		inactive	inactive	inactive	
CCCNC(C)(C)COC(=O)c1ccccc1	inactive		inactive	inactive	inactive	
NC(N)=NS(=O)(=O)c1ccc(N)cc1	inactive		inactive	inactive		
Cc1c(NC(=O)c2cccnc2)c(=O)n(-c2ccccc2)n1C	inactive	inactive	inactive			
NC(N)=NCCN1CCCCCCC1	inactive	inactive	inactive	inactive		
COc1ccc(-c2cc(=O)c3c(O)cc(O[C@@H]4O[C@H](CO[C@@H]5O[C@@H](C)[C@H](O)[C@@H](O)[C@H]5O)[C@@H](O)[C@H](O)[C@H]4O)cc3o2)cc1O					inactive	18.9 µM (active)
O=C(CCBr)N1CCN(C(=O)CCBr)CC1	inactive		inactive	inactive		
c1ccc2[nH]ccc2c1	inactive		inactive	inactive	inactive	
Cc1cccc(C)c1NC(=O)CC12CCCN1CCC2	inactive	inactive	inactive			
CCS(=O)(=O)CCn1c([N+](=O)[O-])cnc1C	inactive	inactive	inactive	inactive		
COc1ccc2cc(CCC(C)=O)ccc2c1		inactive	inactive	inactive	inactive	
N[C@@H](Cc1ccc(O)cc1)C(=O)O	inactive	inactive	inactive	inactive		
COc1ccc(NS(=O)(=O)c2ccc(N)cc2)nn1	inactive		inactive	inactive	inactive	
NNc1nnc(NN)c2ccccc12		inactive	inactive	inactive	inactive	
O=C1c2ccccc2C(=O)C1c1ccc(Br)cc1		inactive	inactive	inactive	inactive	
CCCCCCCCCCCCCCCCC(C(=O)O)C(O)(CC(=O)O)C(=O)O (stereo unspecified)		inactive	inactive	inactive	inactive	
O=C(O)COC(=O)Cc1ccccc1Nc1c(Cl)cccc1Cl	inactive	inactive	inactive			
CCCOC(=O)c1ccc(N)cc1	inactive		inactive	inactive	inactive	
NS(=O)(=O)c1cc(-c2nn[nH]n2)c(NCc2cccs2)cc1Cl		inactive	inactive		inactive	
CC(O)CCCCn1c(=O)c2c(ncn2C)n(C)c1=O (stereo unspecified)	inactive		inactive	inactive	inactive	
CC(C)CCOC(=O)c1ccc(N(C)C)cc1	6.42 µM (active)	inactive	inactive			
O=C(O)CNC(=O)c1ccccc1I		inactive	inactive		inactive	

— PubChem BioAssay (NCATS)
